Common to all, as to assay: NCI-60 one-dose screen, 48 h (100 = growth as untreated, 0 = no growth, -100 = all killed)
What all share (settings): 10 µM unless noted

For test [1], the system named is T-47D breast.
Test [2] has as its system BT-549 breast.
In test [3] the test system is MDA-MB-435 melanoma.
Test [4] deals with SW-620 colon.
Test [5] has as its system MCF7 breast.
The test system of test [6] is HCT-116 colon.
The subject of test [7] is HCC-2998 colon.
Test [8] has as its system KM12 colon.

Structures are written as SMILES. About 83,000 compounds went through this panel and 20% of them were active in at least one assay; those are over-represented in the sample as a whole.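 Interpretation: 100, growth as untreated; towards 0, rising growth inhibition; 0, no net growth; 0 to -100, cell death. Compounds scoring below 10 were considered active.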 A number with no mark means an inactive call. The source made the active and inactive calls.

In the case of `CN(C)CCCC1(c2ccc(F)cc2)OCc2cc(-c3cccc4[nH]ccc34)ccc21` (configuration not stated), the growth in test [1] was -39.2% (active); in test [2], 73.8%; in test [3], -42.1% (active); in test [4], -24.6% (active); in test [5], -24.1% (active); in test [6], -64% (active). In addition, the results for the growth in test [7] and in test [8] were -30.6% (active) and 10.3%, respectively.
In the case of `O=CC1(C2(C=O)c3ccccc3-c3ccccc32)c2ccccc2-c2ccccc21`, the growth in test [1] was -51% (active); in test [2], -74.3% (active); in test [3], -57.9% (active); in test [4], -29.2% (active); in test [5] it was -52.4% (active); in test [6] it was -60.6% (active). Moreover, the growth is -41.5% (active) in test [7] and -44.5% (active) in test [8].
`Cc1ccc(-c2nc3nc(-c4ccc(F)cc4)nc(N4CCNCC4)c3o2)cc1`: the growth is -27.4% (active) in test [1]; 99.5% in test [2]; 66% in test [3]; -79.3% (active) in test [4]; -74.2% (active) in test [5]; -92.1% (active) in test [6]. The growth in test [7] was 19.4%; in test [8], -83.7% (active).
Turning to `O=c1oc2ccccc2cc1C1=NN=C(SCc2ccccc2)SC1`, the growth was 85.5% in test [1]; 102% in test [2]; 107% in test [3]; 106% in test [4]; 94.3% in test [5]; 99.1% in test [6]. Besides, the growth was 109% in test [7] and 99.7% in test [8].
`CC1=Nc2cnc(Nc3ccc(OCCN4CCCC4)cc3)nc2Nc2ccccc21`: the growth in test [1] is 61.1%; in test [2], 88.2%; in test [3], 72.2%; in test [4], 68.4%; in test [5], 75%; in test [6], 73.6%. In addition, the growth was 72.2% in test [7] and 15.2% in test [8].
As to `O=[N+]([O-])c1ccc(S(=O)(=O)N2CCN(C3=NS(=O)(=O)c4ccccc4N3c3ccccc3)CC2)cc1`, the growth in test [1] was 115%; in test [2], 99.8%; in test [3], 97.2%; in test [4], 103%; in test [5], 101%; in test [6] it was 91.2%. Further, the growth in test [7] was 91.3%; in test [8], 110%.
Regarding `O=c1oc2c(cnc3ccccc32)cc1-c1ccsc1`, the growth in test [1] is 85.9%; in test [2] it was 100%; in test [3], 102%; in test [4] it was 96.8%; in test [5] it was 33.2%; in test [6] it was 99.7%. For the same compound, the figures for the growth in test [7] and in test [8] were 123% and 94%, respectively.
In the case of `CCNc1nc(-c2ccc(Cl)c(OC)c2)c(-c2ccnc(NCCCNS(=O)(=O)c3ccc(Cl)cc3)n2)s1`, the growth in test [1] was 37.4%; in test [2], 52%; in test [3], 24.8%; in test [4] it was 80.9%; in test [5] it was 66.3%; in test [6], 42.4%. Also, the growth in test [7] was 102%; in test [8] it was 65.3%.
For `Fc1cc2c(cc1Cl)N(c1ncnc3ccc(-c4cnc5[nH]ncc5c4)cc13)CC2`, the growth in test [1] is 17.8%; in test [2], 62.8%; in test [3] it was 74.1%; in test [4] it was 80.2%; in test [5] it was 30.9%; in test [6], 70.3%. For the same compound, the growth was 69.1% in test [7] and 77.8% in test [8].
With `Nc1nc2c([nH]1)c1[nH]c3ccccc3c1c1[nH]c3ccccc3c21`, the growth in test [1] was 32.4%; in test [2], 64.6%; in test [3], 1.06% (active); in test [4] it was -31.5% (active); in test [5], 13.6%; in test [6], -47.9% (active). The growth was -70.6% (active) in test [7] and 39.5% in test [8].
Turning to `CO/N=C(/C)c1ccc(NC(=O)CSc2nnc(-c3ccncc3)n2-c2ccccc2)cc1`, the growth in test [1] was 17.4%; in test [2], 6.99% (active); in test [3] it was 47%; in test [4], 84.2%; in test [5], 42%; in test [6], 4.38% (active). Moreover, the values for the growth in test [7] and in test [8] were 82.3% and 61.9%, respectively.
On to `O=C1C(Cl)=C(Oc2ccccc2)C(=O)c2ccccc21`, for which the growth in test [1] is -0.942% (active); in test [2], 70.8%; in test [3], 108%; in test [4], 47.6%; in test [5], 73%; in test [6], 29.3%. Moreover, the growth in test [7] is 66.5%; in test [8] it was 27.1%.
Regarding `C/C(=N\NC(=O)c1ccccc1O)c1cccc(/C(C)=N/NC(=O)c2ccccc2O)n1`, the growth was 41.8% in test [1]; -2.08% (active) in test [2]; 40% in test [3]; 31.2% in test [4]; 44.3% in test [5]; 27.1% in test [6]. Further, the growth in test [7] is 18.4%; in test [8], 22.6%.
Turning to `Cc1cc2c(O)c(-c3cc(Cl)ccc3Cl)c3sc(=O)oc3c2cc1C`, the growth in test [1] is 32.4%; in test [2], 81.7%; in test [3], 47.3%; in test [4], 57.8%; in test [5], 60.9%; in test [6] it was 36.2%. Further, the figures for the growth in test [7] and in test [8] were 102% and 59.1%, respectively.

The record behind these values is PubChem BioAssay (NCI).
